Inconclusive results are not listed. Calls of active or inactive are those of the source. Calls come from the whole dose curve; as a rule, active = well fitted inhibition curve with a large enough effect; inconclusive = small, poorly fitted or top-dose-only effect; inactive = no such curve, though single readings can be large or run the other way.
These molecules were tested against Rap guanine nucleotide exchange factor 4 (Homo sapiens) (UniProt Q8WZA2) (assay: Confirmatory qHTS for antagonist of cAMP-regulated guanine nucleotide exchange factor 4 (EPAC2) (AID 1645885; note: nearly all actives have a fitted effect of over 25% in size)). Conditions: EPAC2 Rap1B-BODIPY-GDP exchange fluorescence, biochemical; series mostly up to 12.7 µM.
Sequence of Rap guanine nucleotide exchange factor 4 (Homo sapiens) (Q8WZA2 whole entry, looked up): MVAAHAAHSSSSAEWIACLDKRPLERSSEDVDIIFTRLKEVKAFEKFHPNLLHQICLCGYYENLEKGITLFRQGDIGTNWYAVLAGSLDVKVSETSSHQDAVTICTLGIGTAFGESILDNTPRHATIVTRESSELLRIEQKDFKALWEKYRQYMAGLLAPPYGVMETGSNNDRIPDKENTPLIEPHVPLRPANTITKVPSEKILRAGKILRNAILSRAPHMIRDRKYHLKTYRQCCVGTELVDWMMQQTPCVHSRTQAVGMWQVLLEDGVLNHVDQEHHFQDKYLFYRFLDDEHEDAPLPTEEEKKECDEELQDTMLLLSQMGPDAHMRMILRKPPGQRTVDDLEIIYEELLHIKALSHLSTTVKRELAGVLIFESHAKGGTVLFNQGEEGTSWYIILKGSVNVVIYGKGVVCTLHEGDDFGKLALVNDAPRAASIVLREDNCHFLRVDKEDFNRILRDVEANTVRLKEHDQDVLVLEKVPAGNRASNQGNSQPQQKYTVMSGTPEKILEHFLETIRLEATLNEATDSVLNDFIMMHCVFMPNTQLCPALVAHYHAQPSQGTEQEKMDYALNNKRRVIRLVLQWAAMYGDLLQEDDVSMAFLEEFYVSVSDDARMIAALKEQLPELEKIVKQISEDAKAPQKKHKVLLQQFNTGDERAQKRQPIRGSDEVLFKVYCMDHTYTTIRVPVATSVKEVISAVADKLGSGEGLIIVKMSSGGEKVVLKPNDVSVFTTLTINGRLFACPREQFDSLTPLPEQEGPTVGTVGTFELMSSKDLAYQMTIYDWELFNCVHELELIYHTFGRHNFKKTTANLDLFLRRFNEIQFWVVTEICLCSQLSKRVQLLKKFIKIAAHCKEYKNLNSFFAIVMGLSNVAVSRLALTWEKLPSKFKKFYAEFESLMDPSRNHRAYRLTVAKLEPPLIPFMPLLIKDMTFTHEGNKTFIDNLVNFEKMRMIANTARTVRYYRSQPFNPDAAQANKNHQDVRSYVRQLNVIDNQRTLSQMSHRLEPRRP
Potency is the fitted concentration of half-maximal effect.

Potency, active:
CCN1C/C(=C/c2ccc(N3CCOCC3)cc2)C(=O)/C(=C/c2ccc(N3CCOCC3)cc2)C1 67.5 µM
COc1cc(/C=C2\SC(=S)N(NS(=O)(=O)c3ccc(C)cc3)C2=O)cc(OC)c1OC 33.8 µM

Potency, inactive:
CCOc1ccc(CCNC(=O)c2cccc(S(=O)(=O)N3CCCCC3)c2)cc1OCC
C=CCCCN(Cc1ccccc1)S(=O)(=O)c1ccccc1Br
CCCCCN(C(=O)CCC(=O)OCc1ccc(C(C)C)cc1)c1c(N)n(CCCC)c(=O)[nH]c1=O
Cc1ccc2c(c1)C=CC(C#N)N2C(=O)c1ccccc1 (stereo unspecified)
CC(/C=C1\SC(=S)N(NS(=O)(=O)c2ccccc2)C1=O)=C\c1ccccc1
CC(C)OC(=O)c1c(-c2ccccc2)c(-c2ccccc2)nn(C)c1=O
O=C(O)C(c1ccccc1)N1C(=O)/C(=C\c2ccc(-c3ccccc3Cl)o2)SC1=S (stereo unspecified)
Cc1ccc(CN(C(=O)COc2cccc(Cl)c2)c2ccccn2)o1
CC(Sc1ccccc1)C(=O)NNC(=O)c1csc(N2CCOCC2)n1 (stereo unspecified)
NC(=O)c1sc(=S)n2c1[nH]c(=O)c1sccc12
Cc1ccc(NC(=O)N2CCN(c3nnc(C)c4c(C)n(-c5ccc(Cl)cc5)nc34)CC2)c(C)c1
CC1(C)Cc2ccccc2-c2nnc(-c3ccc4ccccc4n3)n21
COc1ccc(NC(=O)c2ccc(NC3=NC4CS(=O)(=O)CC4S3)cc2)cc1 (stereo unspecified)

outcome, inactive:
COc1ccc(Br)cc1CNC(=O)c1ccc2nc(C(C)C)oc2c1 inactive [at 12.7 µM]
